Data from article PMC5540273 (PLoS ONE, 2017).
Where “and” joins values, the source holds several entries; their conditions need not be identical. Equal entries are not always repeated. Where two headings read alike, the source gives them in different places.

Tests used:
[1] = system: CSNK1A1L; settings: concentration: 1 μM, replicates: in singlicate, n = 1
[2] = system: CSNK1A1; settings: concentration: 1 μM, replicates: in singlicate, n = 1
[3] = system: CSNK1D; settings: concentration: 1 μM, replicates: in singlicate, n = 1
[4] = system: CSNK1E; settings: concentration: 1 μM, replicates: in singlicate; n = 1
[5] = system: CSNK1G1; settings: concentration: 1 μM, replicates: in singlicate, n = 1
[6] = system: CSNK1G2; settings: concentration: 1 μM, replicates: in singlicate, n = 1
[7] = system: CSNK1G3; settings: concentration: 1 μM, replicates: in singlicate, n = 1
[8] = system: CSNK2A1; settings: n = 1
[9] = system: CSNK2A2; settings: n = 1
[10] = system: T1, CTK; settings: concentration: 1 μM, replicates: in singlicate; n = 1
T1 construct: gene MATK

[11] = concentration: 1 μM, replicates: in singlicate
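Further: KINOMEscan kinase panel screen.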

Row | Compound | %Inh [1] [%] | %Inh [2] [%] | %Inh [3] [%] | %Inh [4] [%] | %Inh [5] [%] | %Inh [6] [%] | %Inh [7] [%] | %Inh [8, 11] [%] | %Inh [9, 11] [%] | %Inh [10] [%] | %Inh ([8]; 1 µM) [%] | %Inh ([9]; 1 µM) [%] | %Inh ([1]; 1 µM) | %Inh ([2]; 1 µM) | %Inh ([3]; 1 µM) | %Inh ([5]; 1 µM) | %Inh ([6]; 1 µM) | %Inh ([7]; 1 µM) | %Inh ([9]; concentration: 1 μM, replicates: in singlicate, 1 µM)
1 | Cc1ccc(NC(=O)c2ccnc(N3CCN(C)CC3)c2)cc1-c1ccc(C(=O)NCC2CC2)cc1 [GW775604] | 0 | 0 | 0 | 24 | 0 | 0 | 0 | 0 | 7 | 0 | – | – | – | – | – | – | – | – | –
2 | O=C(NCCCN1CCOCC1)c1cccc(Nc2nccc(Nc3ccc(Oc4ccccc4)cc3)n2)c1 [GW663929] | 0 | 0 | 3 | 0 | 18 | 0 | 11 | 10 | 21 | 11 | – | – | – | – | – | – | – | – | –
3 | COc1ccc(Nc2nccc(N3CCC(NC(=O)Nc4cccc(C(C)=O)c4)C3)n2)cc1 (stereo not drawn) [GSK1379731] | 4 | 0 | 0 | 39 | 0 | 0 | 0 | 0 | 0 | 0 | – | – | – | – | – | – | – | – | –
4 | CCc1nc(-c2cccc(C)c2)c(-c2ccnc(NCc3ccccc3)c2)s1 | 11 | 8 | 29 | 8 | 0 | 0 | 0 | 0 | 0 | 17 | – | – | – | – | – | – | – | – | –
5 | N#Cc1c(N2CCOCC2)sc(-c2ccn[nH]2)c1-c1ccc(Cl)cc1 | 0 | 17 | 0 | 15 | 0 | 0 | 10 | 34 | 14 | 3 | – | – | – | – | – | – | – | – | –
6 | CCCCCc1nc2c(N)ncnc2n1CCCCC [SKF-97255] | 0 | 14 | 0 | 3 | 0 | 0 | 6 | 0 | 28 | 0 | – | – | – | – | – | – | – | – | –
7 | COCCNC(=O)c1ccc(-c2cc(C(=O)NC3CC3)cc(F)c2C)cc1 [GW868318] | 5 | 9 | 1 | 31 | 0 | 4 | 8 | 0 | 9 | 11 | – | – | – | – | – | – | – | – | –
8 | Cc1c2ccc(N(C)c3ccnc(Nc4cccc(S(N)(=O)=O)c4)n3)cc2nn1Cc1ccccc1.Cl.Cl [GW787226] | 0 | 15 | 0 | 0 | 0 | 0 | 0 | 0 | 1 | 26 | – | – | – | – | – | – | – | – | –
9 | COc1ccc(Nc2nccc(N3CCC(NC(=O)Nc4cc(C)ccc4C)C3)n2)cc1 (stereo not drawn) [GSK1379741] | 2 | 0 | 0 | 12 | 0 | 0 | 14 | 0 | 0 | 0 | – | – | – | – | – | – | – | – | –
10 | CN1c2ccc(NCc3ccc(F)cc3)cc2-c2c(cnn2C)S1(=O)=O | 0 | 0 | 2 | 3 | 0 | 0 | 0 | 0 | 0 | 0 | – | – | – | – | – | – | – | – | –
11 | COc1ccc(CNC(=O)NC2CCN(c3ccnc(Nc4ccc(OC)cc4)n3)C2)cc1 (stereo not drawn) [GSK1379727] | 5 | 0 | 0 | 8 | 0 | 0 | 8 | 7 | 0 | 0 | – | – | – | – | – | – | – | – | –
12 | CNc1ncnc2[nH]ncc12 [SKF-18355] | 0 | 14 | 0 | 32 | 0 | 0 | 11 | 0 | 3 | 18 | – | – | – | – | – | – | – | – | –
13 | NCC(NC(=O)c1cc(-c2cn[nH]c2)c(-c2ccnc3[nH]ccc23)s1)c1ccccc1.O=C(O)C(F)(F)F.O=C(O)C(F)(F)F (stereo not drawn) [GSK1325775] | 87 | 93.3 | 91.9 | 99.4 | 55 | 90 | 81 | 15 | 33 | 0 | – | – | – | – | – | – | – | – | –
14 | COc1cc2c(cc1OCCN1CCN(C)CC1)ncc1c3ccc(C#N)cc3[nH]c21 | 0 | 0 | 18 | 0 | 0 | 0 | 0 | 73 | 95.2 | 23 | – | – | – | – | – | – | – | – | –
15 | CN(C(=O)c1ccc(-c2cc(-c3c[nH]nc3-c3ccccn3)ccn2)cc1)C1CCOCC1 [GW810083] | 8 | 37 | 29 | 42 | 5 | 0 | 0 | 0 | 0 | 5 | – | – | – | – | – | – | – | – | –
16 | COc1ccc(COc2cc(-n3cnc4ccccc43)sc2C(N)=O)cc1 [GSK1024304] | 13 | 0 | 0 | 30 | 11 | 5 | 22 | 4 | 13 | 0 | – | – | – | – | – | – | – | – | –
17 | O=c1cc(N2CCOCC2)nc2n(Cc3cccc(Cl)c3Cl)c(C3CC3)nn12 [GSK2358994] | 0 | 0 | 7 | 11 | 0 | 5 | 23 | – | – | 0 | 16 | 0 | – | – | – | – | – | – | –

Row | Compound | %Inh [1] [%] | %Inh [2] [%] | %Inh [3] [%] | %Inh [4] [%] | %Inh [5] [%] | %Inh [6] [%] | %Inh [7] [%] | %Inh [8, 11] [%] | %Inh [9, 11] [%] | %Inh [10] [%] | %Inh ([8]; 1 µM) [%] | %Inh ([9]; 1 µM) [%] | %Inh ([1]; 1 µM) | %Inh ([2]; 1 µM) | %Inh ([3]; 1 µM) | %Inh ([5]; 1 µM) | %Inh ([6]; 1 µM) | %Inh ([7]; 1 µM) | %Inh ([9]; concentration: 1 μM, replicates: in singlicate, 1 µM)
18 | COC(=O)Nc1nc2cc(Oc3ccc(NC(=O)Nc4cc(F)ccc4F)cc3)ccc2[nH]1.Cl [GW701424] | 13 | 0 | 9 | 26 | 0 | 0 | 21 | 0 | 6 | 0 | – | – | – | – | – | – | – | – | –
19 | CC(C)(CN)c1nc(-c2ccc(Cl)c(O)c2)c(-c2ccncc2)[nH]1.O=C(O)C(F)(F)F [SB-477794] | – | – | – | 99.6 | – | – | – | 0 | – | 0 | – | – | 85% and 81% | 96.3% and 93.8% | 97% and 96.6% | 0% and 5% | 0% and 7% | 22% and 14% | 11% and 0%
20 | O=C(Nc1n[nH]c2cc(-c3cccc(F)c3)ccc12)C1CC1 [SB-735464] | 10 | 0 | 0 | 0 | 0 | 0 | 0 | 3 | 24 | 49 | – | – | – | – | – | – | – | – | –
21 | O=c1cc(N2CCOCC2)nc2n(Cc3cccc(F)c3)ccn12 [GSK2297430] | 18 | 20 | 15 | 35 | 9 | 1 | 13 | 0 | 0 | 0 | – | – | – | – | – | – | – | – | –
22 | COc1cc2ncn(-c3cc(OCc4sccc4Cl)c(C(N)=O)s3)c2cc1OC [GSK448459] | 6 | 0 | 16 | 28 | 4 | 0 | 13 | 25 | 34 | 0 | – | – | – | – | – | – | – | – | –
23 | O=C(NCCNc1ccnc(Nc2ccc(F)cc2)n1)c1cc2ccccc2s1 [GSK1379874] | 9 | 0 | 0 | 37 | 0 | 0 | 21 | 7 | 19 | 52 | – | – | – | – | – | – | – | – | –
24 | Cc1nnc(-c2ccc3occ(-c4ccc(C(C)O)cc4)c3c2)o1 (stereo not drawn) | 0 | 14 | 0 | 7 | 0 | 9 | 0 | 25 | 53 | 0 | – | – | – | – | – | – | – | – | –
25 | CCc1ccnc(/C=C/c2n[nH]c3cc(Sc4ccccc4C(=O)NC)ccc23)c1 | 0 | 26 | 8 | 0 | 0 | 0 | 0 | 0 | 0 | 0 | – | – | – | – | – | – | – | – | –
26 | O=c1cc(N2CCOCC2)nc2n(Cc3cccc(C(F)(F)F)c3)ccn12 [GSK2297543] | 16 | 24 | 17 | 0 | 13 | 0 | 8 | 0 | 9 | 0 | – | – | – | – | – | – | – | – | –
27 | CC(=O)Nc1ccc(COc2ccc(Nc3ccnc4cc(-c5ccccn5)ccc34)cc2)cc1.Cl [GW440148] | 0 | 0 | 24 | 33 | 9 | 0 | 29 | 5 | 11 | 3 | – | – | – | – | – | – | – | – | –
28 | COc1cc2c(cc1OC[C@@H](O)CO)ncc1c3ccc(C#N)cc3[nH]c21 | 0 | 9 | 0 | 0 | 0 | 0 | 0 | 81 | 93.9 | 18 | – | – | – | – | – | – | – | – | –
29 | c1ccc(-c2cc(-c3c[nH]nc3-c3ccccn3)ccn2)cc1 [GW576604] | 0 | 0 | 38 | 15 | 0 | 1 | 3 | 0 | 15 | 0 | – | – | – | – | – | – | – | – | –
30 | Cl.Nc1ncnc2occ(-c3ccc(NC(=O)Nc4cc(C(F)(F)F)ccc4F)cc3)c12 [SB-707548] | 11 | 10 | 32 | 25 | 16 | 0 | 32 | 0 | 0 | 4 | – | – | – | – | – | – | – | – | –
31 | NS(=O)(=O)c1cccc(-c2ccc3nccc(-c4cccc(S(N)(=O)=O)c4)c3c2)c1 [GW867253] | 0 | 0 | 0 | 12 | 0 | 0 | 0 | 0 | 22 | 31 | – | – | – | – | – | – | – | – | –
32 | COc1cc(Nc2nccc(N3CCC(NC(=O)c4cccc(NC(C)=O)c4)C3)n2)cc(OC)c1OC (stereo not drawn) [GSK1379754] | 4 | 6 | 0 | 0 | 4 | 0 | 8 | 17 | 65 | 0 | – | – | – | – | – | – | – | – | –
33 | Fc1ccc(-c2ncn(CCCN3CCOCC3)c2-c2ccccn2)cc1 [SB-211742] | 0 | 36 | 10 | 9 | 5 | 0 | 0 | 0 | 0 | 0 | – | – | – | – | – | – | – | – | –
